Results reported in the supplement of paper PMC12282887.
± gives the standard deviation of the averaged measurements.

How the values were obtained:
Test in all cases: promoter activity interaction Z-score (Lux/OD deviation from empty-vector control); higher = stronger promoter induction by the compound
[1] = test system: E. coli BW25113 acrABp lux reporter
Outline: (§1)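 At 37°C, E. coli BW25113 reporter cultures in 40 µl LB Lennox in 384-well plates were read for OD600 and luminescence every 30 min for 12 h. Windows were 0–8 h for wild type and 1–9 h for deletion strains, and wells under 10% of the median growth value were removed. The score is the Z-transformed residual of growth-normalised luminescence against a control fit.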

[2] = test system: E. coli BW25113 marRABp lux reporter
Outline: as §1

[3] = test system: E. coli BW25113 micFp lux reporter
Outline: as §1

[4] = test system: E. coli BW25113 ompFp lux reporter
Outline: as §1

[5] = test system: E. coli BW25113 robp lux reporter
Outline: as §1

[6] = test system: E. coli BW25113 soxSp lux reporter
Outline: as §1

[7] = test system: E. coli BW25113 tolCp lux reporter
Outline: as §1

[8] = 0.064 µg/ml, genetic background: wild type
[9] = 0.064 µg/ml, genetic background: ΔmarA
[10] = 0.064 µg/ml, genetic background: Δrob
[11] = 0.064 µg/ml, genetic background: ΔsoxS
[12] = 0.13 µg/ml, genetic background: wild type
[13] = 0.13 µg/ml, genetic background: ΔmarA
[14] = 0.13 µg/ml, genetic background: Δrob
[15] = 0.13 µg/ml, genetic background: ΔsoxS
[16] = 0.26 µg/ml, genetic background: wild type
[17] = 0.26 µg/ml, genetic background: ΔmarA
[18] = 0.26 µg/ml, genetic background: Δrob
[19] = 0.26 µg/ml, genetic background: ΔsoxS
[20] = 0.51 µg/ml, genetic background: wild type
[21] = 0.0045 µg/ml, genetic background: wild type
[22] = 0.0045 µg/ml, genetic background: ΔmarA
[23] = 0.0045 µg/ml, genetic background: Δrob
[24] = 0.0045 µg/ml, genetic background: ΔsoxS
[25] = 0.009 µg/ml, genetic background: wild type
[26] = 0.009 µg/ml, genetic background: ΔmarA
[27] = 0.009 µg/ml, genetic background: Δrob
[28] = 0.009 µg/ml, genetic background: ΔsoxS

C[C@H]1c2cccc(O)c2C(=O)C2=C(O)[C@]3(O)C(=O)C(C(N)=O)=C(O)[C@@H](N(C)C)[C@@H]3[C@@H](O)[C@@H]21 [Doxycycline]
promoter activity interaction Z-score [1, 8]: 0.468 ± 0.23
promoter activity interaction Z-score [1, 9]: -0.101 ± 0.52
promoter activity interaction Z-score [1, 10]: 0.667 ± 0.18
promoter activity interaction Z-score [1, 11]: 0.902 ± 0.18
promoter activity interaction Z-score [1, 12]: 1.36 ± 0.11
promoter activity interaction Z-score [1, 13]: 0.0555 ± 0.26
promoter activity interaction Z-score [1, 14]: 2.17 ± 0.61
promoter activity interaction Z-score [1, 15]: 2.67 ± 1.3
promoter activity interaction Z-score [1, 16]: 3.4 ± 0.4
promoter activity interaction Z-score [1, 17]: -0.561 ± 0.26
promoter activity interaction Z-score [1, 18]: 3.18 ± 0.3
promoter activity interaction Z-score [1, 19]: 3.94 ± 0.66
promoter activity interaction Z-score [2, 8]: 0.973 ± 0.17
promoter activity interaction Z-score [2, 9]: 2.43 ± 0.098
promoter activity interaction Z-score [2, 10]: 0.676 ± 0.28
promoter activity interaction Z-score [2, 11]: 1.01 ± 0.13
promoter activity interaction Z-score [2, 12]: 2.72 ± 0.47
promoter activity interaction Z-score [2, 13]: 4.3 ± 0.47
promoter activity interaction Z-score [2, 14]: 1.1 ± 0.25
promoter activity interaction Z-score [2, 15]: 2.28 ± 0.13
promoter activity interaction Z-score [2, 16]: 3.51 ± 0.065
promoter activity interaction Z-score [2, 17]: 2.23 ± 1.1
promoter activity interaction Z-score [2, 18]: 0.478 ± 0.55
promoter activity interaction Z-score [2, 19]: 3.1 ± 0.92
promoter activity interaction Z-score [2, 20]: 0.833
promoter activity interaction Z-score [3, 8]: 1.47 ± 0.83
promoter activity interaction Z-score [3, 9]: 0.45 ± 0.069
promoter activity interaction Z-score [3, 10]: -0.0978 ± 0.028
promoter activity interaction Z-score [3, 11]: 0.831 ± 0.11
promoter activity interaction Z-score [3, 12]: 2.59 ± 0.24
promoter activity interaction Z-score [3, 13]: 0.672 ± 0.35
promoter activity interaction Z-score [3, 14]: 0.226 ± 0.065
promoter activity interaction Z-score [3, 15]: 2.53 ± 0.24
promoter activity interaction Z-score [3, 16]: 1.58 ± 0.61
promoter activity interaction Z-score [3, 17]: 1.02 ± 0.22
promoter activity interaction Z-score [3, 18]: -0.177 ± 0.23
promoter activity interaction Z-score [3, 19]: 2.84 ± 1.2
promoter activity interaction Z-score [3, 20]: -0.656 ± 0.6
promoter activity interaction Z-score [4, 8]: 2.17 ± 0.36
promoter activity interaction Z-score [4, 9]: 2.03 ± 0.54
promoter activity interaction Z-score [4, 10]: 2.36 ± 0.68
promoter activity interaction Z-score [4, 11]: 2.91 ± 0.58
promoter activity interaction Z-score [4, 12]: 2.54 ± 0.84
promoter activity interaction Z-score [4, 13]: 1.92 ± 0.47
promoter activity interaction Z-score [4, 14]: 2.05 ± 0.15
promoter activity interaction Z-score [4, 15]: 3.33 ± 0.7
promoter activity interaction Z-score [4, 16]: 0.914 ± 0.97
promoter activity interaction Z-score [4, 17]: -0.13 ± 1.5
promoter activity interaction Z-score [4, 18]: -1.55 ± 0.46
promoter activity interaction Z-score [4, 19]: 2.96 ± 1.1
promoter activity interaction Z-score [5, 8]: 0.541 ± 0.37
promoter activity interaction Z-score [5, 9]: 0.726 ± 0.57
promoter activity interaction Z-score [5, 10]: 0.325 ± 0.7
promoter activity interaction Z-score [5, 11]: 1.37 ± 0.15
promoter activity interaction Z-score [5, 12]: -0.332 ± 0.71
promoter activity interaction Z-score [5, 13]: -0.921 ± 0.38
promoter activity interaction Z-score [5, 14]: -0.263 ± 1.5
promoter activity interaction Z-score [5, 15]: 0.43 ± 1.4
promoter activity interaction Z-score [5, 16]: -1.3 ± 0.03
promoter activity interaction Z-score [5, 17]: -1.65 ± 0.046
promoter activity interaction Z-score [5, 18]: -2.35 ± 0.43
promoter activity interaction Z-score [5, 19]: -1.67 ± 0.45
promoter activity interaction Z-score [5, 20]: -0.891 ± 0.46
promoter activity interaction Z-score [6, 8]: 0.306 ± 0.015
promoter activity interaction Z-score [6, 9]: 0.57 ± 0.091
promoter activity interaction Z-score [6, 10]: 0.328 ± 0.17
promoter activity interaction Z-score [6, 11]: 0.664 ± 0.32
promoter activity interaction Z-score [6, 12]: 0.688 ± 0.29
promoter activity interaction Z-score [6, 13]: 0.899 ± 0.1
promoter activity interaction Z-score [6, 14]: 0.658 ± 0.49
promoter activity interaction Z-score [6, 15]: 1.87 ± 0.49
promoter activity interaction Z-score [6, 16]: 1.52 ± 0.49
promoter activity interaction Z-score [6, 17]: 2.111 ± 0.021
promoter activity interaction Z-score [6, 18]: 0.693 ± 0.49
promoter activity interaction Z-score [6, 19]: 2.44 ± 1
promoter activity interaction Z-score [6, 20]: 1.1 ± 0.16
promoter activity interaction Z-score [7, 8]: 0.271 ± 0.51
promoter activity interaction Z-score [7, 9]: 1.62 ± 0.076
promoter activity interaction Z-score [7, 10]: -0.121 ± 0.96
promoter activity interaction Z-score [7, 11]: 0.793 ± 0.57
promoter activity interaction Z-score [7, 12]: 0.44 ± 0.19
promoter activity interaction Z-score [7, 13]: 0.772 ± 1.2
promoter activity interaction Z-score [7, 14]: 0.309 ± 0.4
promoter activity interaction Z-score [7, 15]: 2.09 ± 0.67
promoter activity interaction Z-score [7, 16]: 0.167 ± 0.028
promoter activity interaction Z-score [7, 17]: 0.714 ± 0.019
promoter activity interaction Z-score [7, 18]: 2.36 ± 3.6
promoter activity interaction Z-score [7, 19]: 2.12 ± 1
promoter activity interaction Z-score [7, 20]: 0.561 ± 1.1

C[C@H]1COc2c(N3CCN(C)CC3)c(F)cc3c(=O)c(C(=O)O)cn1c23 [Levofloxacin]
promoter activity interaction Z-score [1, 21]: 0.161 ± 0.16
promoter activity interaction Z-score [1, 22]: 1.19 ± 0.57
promoter activity interaction Z-score [1, 23]: 0.765 ± 0.3
promoter activity interaction Z-score [1, 24]: 0.13 ± 0.43
promoter activity interaction Z-score [1, 25]: 1.49 ± 0.47
promoter activity interaction Z-score [1, 26]: 3.65 ± 2.5
promoter activity interaction Z-score [1, 27]: 3
promoter activity interaction Z-score [1, 28]: 0.933 ± 0.088
promoter activity interaction Z-score [2, 21]: 0.0777 ± 0.09
promoter activity interaction Z-score [2, 22]: 0.886 ± 0.81
promoter activity interaction Z-score [2, 23]: 0.457 ± 0.39
promoter activity interaction Z-score [2, 24]: 0.129 ± 0.058
promoter activity interaction Z-score [2, 25]: 1.81 ± 0.43
promoter activity interaction Z-score [2, 27]: 2.37
promoter activity interaction Z-score [2, 28]: 1.61 ± 0.18
promoter activity interaction Z-score [3, 21]: -0.267 ± 0.3
promoter activity interaction Z-score [3, 22]: 0.407 ± 0.14
promoter activity interaction Z-score [3, 23]: 0.249 ± 0.18
promoter activity interaction Z-score [3, 24]: 0.076 ± 0.062
promoter activity interaction Z-score [3, 25]: 0.268 ± 0.26
promoter activity interaction Z-score [3, 26]: 0.154 ± 0.1
promoter activity interaction Z-score [3, 27]: -0.048
promoter activity interaction Z-score [3, 28]: 0.58 ± 0.097
promoter activity interaction Z-score [4, 21]: 0.0942 ± 0.084
promoter activity interaction Z-score [4, 22]: 0.337 ± 0.47
promoter activity interaction Z-score [4, 23]: 0.283 ± 0.32
promoter activity interaction Z-score [4, 24]: 0.00971 ± 0.41
promoter activity interaction Z-score [4, 25]: 0.729 ± 0.33
promoter activity interaction Z-score [4, 26]: 1.02 ± 1.5
promoter activity interaction Z-score [4, 28]: 2.15 ± 2.1
promoter activity interaction Z-score [5, 21]: 0.859 ± 0.36
promoter activity interaction Z-score [5, 22]: 0.95 ± 0.41
promoter activity interaction Z-score [5, 23]: -0.178 ± 0.062
promoter activity interaction Z-score [5, 24]: 0.248 ± 0.29
promoter activity interaction Z-score [5, 25]: -0.182 ± 0.079
promoter activity interaction Z-score [5, 26]: 0.841 ± 0.84
promoter activity interaction Z-score [5, 27]: 0.348
promoter activity interaction Z-score [5, 28]: -0.154 ± 1.2
promoter activity interaction Z-score [6, 21]: -0.114 ± 0.024
promoter activity interaction Z-score [6, 22]: 0.133 ± 0.013
promoter activity interaction Z-score [6, 23]: -0.071 ± 0.15
promoter activity interaction Z-score [6, 24]: 0.197 ± 0.43
promoter activity interaction Z-score [6, 25]: 0.185 ± 0.047
promoter activity interaction Z-score [6, 26]: 0.0863 ± 0.079
promoter activity interaction Z-score [6, 27]: -0.0469 ± 0.15
promoter activity interaction Z-score [6, 28]: 2.32 ± 0.6
promoter activity interaction Z-score [7, 21]: -0.228 ± 1.2
promoter activity interaction Z-score [7, 22]: 0.741 ± 0.18
promoter activity interaction Z-score [7, 23]: -0.128 ± 1
promoter activity interaction Z-score [7, 24]: -0.647 ± 0.99
promoter activity interaction Z-score [7, 25]: 0.287 ± 1
promoter activity interaction Z-score [7, 26]: 0.606
promoter activity interaction Z-score [7, 27]: -0.887
promoter activity interaction Z-score [7, 28]: 2.55 ± 1.9
